{"source": "PubChem BioAssay"}
{"assay": "EMT-state selective cytotoxicity in co-culture – imaging, PC-3E GFP, TEM4-18 mCherry, primary screen (AID 1345086);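 further: cells exposed to compound for 72 h before imaging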", "details": "PC-3E GFP / TEM4-18 mCherry co-culture, imaging cell counts; measured here: mesenchymal TEM4-18 mCherry cell survival; at 1 µM"}
{"smiles": "C[C@@H]1CC[C@H]2C(C)(C)C3CC12CC[C@@]3(C)O", "note": "(stereo not given in full)", "normalised cell number": 0.91}
{"smiles": "COC1=C(O)C(=O)c2c(cc3oc(C(C)=O)c(O)c3c2O)C1=O", "normalised cell number": 1.12}
{"smiles": "O=C(Cc1ccncc1)c1ccc(F)cc1", "normalised cell number": 0.95}
{"smiles": "O=C(N[C@@H](Cc1ccc(O)cc1)C(=O)O)OCc1ccccc1", "normalised cell number": 1.04}
{"smiles": "COc1c(N2CC[C@@H](CN)C2)c(F)cc2c(=O)c(C(=O)O)cn(Cc3ccc(-c4ccccc4)cc3)c12", "normalised cell number": 0.98}
{"smiles": "O=C(O)CCc1ccccc1O", "normalised cell number": 1.07}
{"smiles": "CC(C)[C@@H]1CCC(CO)=C[C@@H]1/C=C(\\CO)C(=O)O", "normalised cell number": 1.13}
{"smiles": "C=C(C)[C@@H]1CC[C@]2(C)CC[C@]3(C)[C@@H](CCC4[C@@]5(C)CC[C@H](O)C(C)(C)C5CC[C@]43C)C12", "note": "(stereo not given in full)", "normalised cell number": 1.07}
{"smiles": "CC1(C)C[C@]2(C)CC(=O)O[C@H]3OC(=O)[C@@H]4CC[C@@H]1[C@]342", "normalised cell number": 0.96}
{"smiles": "O=C1N[C@@H]2[C@@H](Sc3ccccc3)OC(CO)C(O)[C@@H]2O1", "note": "(stereo not given in full)", "normalised cell number": 0.97}
{"smiles": "C[C@@H]1C[C@@H](O)[C@@H](O)CO1", "normalised cell number": 0.96}
{"smiles": "O=C(O)C(c1ccccc1)c1ccccc1", "normalised cell number": 1.13}
{"smiles": "NC(=O)c1cc(F)c(F)cc1NC1CC1", "normalised cell number": 1.16}
{"smiles": "O=C(O)c1ccc([C@H](O)c2ccccc2)cn1", "normalised cell number": 1.09}
{"smiles": "CC(=O)[C@H]1CCC2C3C=CC4=CC(=O)CC[C@@]4(C)C3CC[C@@]21C", "note": "(stereo not given in full)", "normalised cell number": 0.87}
{"smiles": "CC(C)=CCC[C@H](C)[C@H]1CC[C@]2(C)C[C@@H]3C(C)=CC(=O)[C@@H]3/C(C=O)=C\\C[C@@H]12", "normalised cell number": 1.04}
{"smiles": "CO[C@H]1/C=C/O[C@@]2(C)Oc3c(C)c(O)c4c(O)c(c(/C=N/N5CCN(C)CC5)c(O)c4c3C2=O)NC(=O)/C(C)=C\\C=C\\[C@H](C)[C@H](O)[C@@H](C)[C@@H](O)[C@@H](C)[C@H](CC(C)=O)[C@@H]1C", "normalised cell number": 1.03}
{"smiles": "COC(=O)C[C@@H]1C2(C)C(=O)[C@@H](CC3=C4CC(O)O[C@@H](c5ccoc5)[C@]4(C)CCC32)[C@H](O)C1(C)C", "note": "(stereo not given in full)", "normalised cell number": 1.14}
{"smiles": "COC(=O)c1c(Cl)nc(Cl)c2ccccc12", "normalised cell number": 0.91}
{"smiles": "CO/N=C1/C[C@]2(C[C@@H]3C[C@@H](C/C=C(\\C)C[C@@H](C)/C=C/C=C4\\COC5[C@H](O)C(C)=C[C@@H](C(=O)O3)[C@]45O)O2)O[C@H](/C(C)=C/C(C)C)[C@H]1C", "note": "(stereo not given in full)", "normalised cell number": 1.32}
{"smiles": "Cc1c(F)c(F)cc2c(=O)n(N)c(=O)n(C3CC3)c12", "normalised cell number": 0.71}
{"smiles": "COc1cc(C(O)CO)oc1C=O", "note": "(stereo not given)", "normalised cell number": 0.93}
{"smiles": "Cc1ccc(S[C@H]2OC3COC(c4ccccc4)OC3[C@@H]3OC(=O)N[C@H]23)cc1", "note": "(stereo not given in full)", "normalised cell number": 0.55}
{"smiles": "O=Cc1ccccc1O[C@@H]1O[C@H](CO)[C@H](O)[C@@H](O)[C@H]1O", "normalised cell number": 0.9}
{"smiles": "CC(=O)C1=C(O)C=C2Oc3c(C(N)=O)c(O)cc(O)c3[C@@]2(C)C1=O", "normalised cell number": 1.04}
{"smiles": "COc1c(N2CC[C@@H](CN)C2)c(F)cc2c(=O)c(C(=O)O)cn(Cc3ccc4ccccc4c3)c12", "normalised cell number": 0.93}
{"smiles": "CCC(C)[C@H]1O[C@]2(CC[C@@H]1C)C[C@@H]1C[C@@H](C/C=C(\\C)[C@@H](OC3C[C@H](OC)C(O[C@H]4C[C@H](OC)[C@@H](O)[C@H](C)O4)[C@H](C)O3)[C@@H](C)/C=C/C=C3\\COC4[C@H](O)C(C)=C[C@@H](C(=O)O1)[C@]34O)O2", "note": "(stereo not given in full)", "normalised cell number": 0.97}
{"smiles": "COc1c(F)c(F)cc2c(=O)c(C(=O)NO)cn(C3CC3)c12", "normalised cell number": 1.04}
{"smiles": "Cc1[nH]cc[n+]1CC1CCC2C(C1=O)c1ccccc1N2C", "note": "(stereo not given)", "normalised cell number": 0.87}
{"smiles": "NC(CSCSCC(N)C(=O)O)C(=O)O", "note": "(stereo not given)", "normalised cell number": 1.08}
{"smiles": "CC1=C2[C@](C)(C=CC1=O)C[C@H](O)[C@H]1[C@H](C)C(=O)O[C@]21C", "normalised cell number": 1.15}
{"smiles": "NC(=O)c1c(Cl)nc(Cl)c2ccccc12", "normalised cell number": 1.03}
{"smiles": "C=C1OC(=O)C23C(O)C(=O)CC(OC12)C3C", "note": "(stereo not given)", "normalised cell number": 1.06}
{"smiles": "CC#C[C@]1(O)CCC2C3CCC4=CC(=O)CCC4=C3[C@@H](c3ccc(N(C)C)cc3)C[C@@]21C", "note": "(stereo not given in full)", "normalised cell number": 1.09}
{"smiles": "COC1C(O)C(O)C(O)[C@@H](O)C1O", "note": "(stereo not given in full)", "normalised cell number": 1.05}
{"smiles": "CC(CCC(=O)O)[C@H]1CCC2C3CC[C@@H]4C[C@H](O)CC[C@]4(C)C3C[C@H](O)[C@@]21C", "note": "(stereo not given in full)", "normalised cell number": 0.91}
{"smiles": "CC(=O)NCCc1ccc(O)c(-c2c(O)c(O)c3c(c2O)C(=O)c2c(cc(O)c(C(=O)O)c2C(=O)O)C3=O)c1", "normalised cell number": 1.07}
{"smiles": "C[C@H]1[C@H](C)CC[C@]2(C(=O)O)CC[C@]3(C)C(=CCC4[C@@]5(C)C[C@@H](O)[C@H](O)[C@@](C)(CO)C5[C@H](O)C[C@]43C)[C@H]12", "note": "(stereo not given in full)", "normalised cell number": 1.17}
{"smiles": "Nc1nc2c(c(=O)[nH]1)NC(CNc1ccc(C(=O)NC(CCC(=O)O)C(=O)O)cc1)=CN2", "note": "(stereo not given)", "normalised cell number": 0.99}
{"smiles": "OCCN1C[C@H](O)[C@@H](O)C(O)C1CO", "note": "(stereo not given in full)", "normalised cell number": 1.21}
